Compound activity (PubChem BioAssay)
The list is not random: actives were taken first. Their share in the collection is about 3.8%.
PrP 5UTR inh – inhibition of PrP 5' UTR reporter expression | cell-based PrP 5' UTR mRNA reporter, plate reader | inhibition, % (no concentration beside the values) | 0.35% of 340,000 active | AID 488862; in the data active = inhibition above about 52%
Mtb FBA inh – Mtb fructose-bisphosphate aldolase inhibition. inhibition, % at 1 µM. AID 588726. 2.3% of 360,000 active. P9WQA3. purified M. tuberculosis FBA, fluorescence read-out
Target sequence (P9WQA3 whole entry, looked up): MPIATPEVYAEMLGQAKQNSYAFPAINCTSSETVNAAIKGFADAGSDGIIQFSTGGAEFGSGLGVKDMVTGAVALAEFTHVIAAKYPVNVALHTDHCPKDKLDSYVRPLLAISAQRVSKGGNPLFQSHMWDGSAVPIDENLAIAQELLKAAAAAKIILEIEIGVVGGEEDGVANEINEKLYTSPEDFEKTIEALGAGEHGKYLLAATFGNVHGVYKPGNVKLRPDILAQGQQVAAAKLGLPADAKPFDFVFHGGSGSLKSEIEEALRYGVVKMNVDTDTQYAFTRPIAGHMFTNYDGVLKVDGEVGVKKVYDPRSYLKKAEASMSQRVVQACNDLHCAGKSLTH
Mtb hypoxia inh – Mtb hypoxia fluorescent reporter inhibition. 0.1% of 300,000 active. M. tuberculosis hypoxia-regulated fluorescent reporter, fluorescence. fluorescence inhibition, % (no concentration beside the values). AID 1159583; in the data active = fluorescence inhibition mostly above about 23%, no sharp cut-off; inactive = mostly below about 17%
Y pestis TopoI – Y. pestis Topo-I inhibition via cleavage products | AID 504884 | activity, % at 10 µM | 0.064% of 360,000 active | Y. pestis Topo-I cleavage product accumulation, plate reader; in the data active = activity above about 50%, passing the limit was not always enough
GDH-TPI counter-1 – counter-screen for M. tuberculosis FBA inhibitors: GDH-TPI coupled enzymes | 1.2% of 360,000 active | GDH-TPI coupled enzyme counterscreen, NADH absorbance | inhibition, % at 4.8 µM | AID 588335; in the data active = inhibition above about 30%
PrPC surface inh – inhibitors of human cell surface prion protein PrPC | 0.43% of 370,000 active | TR-FRET read-out | inhibition, % at 13.8 µM | P04156 | AID 720596; in the data active = inhibition above about 24%
Mtb FBA confirm – confirmation of M. tuberculosis fructose-bisphosphate aldolase inhibitors; shares compounds with Mtb FBA inh; purified M. tuberculosis FBA, fluorescence read-out; inhibition, % at 1 µM; 78% of 5,600 active
GDH-TPI counter-2 – GDH-TPI inhibition counter-screen for FBA inhibitors | shares compounds with Mtb FBA inh | GDH-TPI coupled enzyme counterscreen, fluorescence | inhibition, % at 1 µM | 81% of 5,600 active | AID 652141; in the data active = inhibition above about 10%
A number is an active result; 0 = inactive; ? = inconclusive; - = no result shown; + = active, no number. Cut-off read from the data, not from the text of the source, unless noted: active = inhibition above about 27%; inactive = the rest.

SMILES | PrP 5UTR inh | Mtb FBA inh | Mtb hypoxia inh | Y pestis TopoI | GDH-TPI counter-1 | PrPC surface inh | Mtb FBA confirm | GDH-TPI counter-2
Cc1ccc(S(=O)(=O)c2cc3c(=O)n4ccccc4nc3n(CCc3ccccc3)c2=N)cc1 | 0 | 0 | 0 | 0 | 0 | 0 | - | -
Cc1ccc(/C=C/C(=O)N2CCN(c3ccc(F)cc3)CC2)o1 | 0 | 58 | 0 | 0 | 0 | 0 | 38 | 36
CCOC(=O)C1CCCN(c2oc(-c3ccc(F)cc3)nc2C#N)C1 (stereo unspecified) | 0 | 30 | 0 | 0 | 0 | 0 | + | 197
Cc1ccc2nc(N=C(N)NC(=O)N3c4ccccc4Sc4ccccc43)nc(C)c2c1 | - | - | 0 | - | - | - | - | -
O=C(CCC1CCCCC1)NCCN1C2=NCC(Cc3ccccc3)N2CC1Cc1ccc(O)cc1 (stereo unspecified) | - | - | 0 | - | - | - | - | -
O=C(Cn1ccc(C(F)(F)F)n1)N/N=C/c1ccc(N2CCOCC2)cc1 | 0 | 39 | - | 0 | 0 | 0 | 127 | 102
COc1ccc(-c2cc(C(F)(F)F)n3nc(C(=O)NCCN4CCOCC4)cc3n2)cc1 | 0 | 39 | 0 | 0 | 0 | 0 | 0 | 0
COc1ccc(S(=O)(=O)N2CCN(C(=O)C3CC(=O)N(c4ccccc4F)C3)CC2)cc1OC (stereo unspecified) | 0 | 33 | 31 | 0 | 0 | 0 | 150 | 94
O=c1oc2ccccc2c2c1ccc1ccccc12 | 0 | 28.6 | 0 | 0 | 0 | 0 | 51.4 | 42.8
CC(=O)C(C)Oc1ccc2c3c(c(=O)oc2c1C)CCCC3 (stereo unspecified) | 0 | 61 | 0 | 0 | 0 | 0 | 88 | 70
O=C(CSc1nc2[nH]c(=O)cc(O)c2s1)Nc1cccc(Br)c1 | 0 | 0 | 0 | 0 | 0 | 0 | - | -
Cc1ccc(-c2nc3cc(NS(=O)(=O)c4ccc(C)cc4)ccc3o2)cc1 | 0 | 32.7 | 0 | 0 | 0 | 0 | 45.1 | 28.3
Cc1ccc2cc3cc(C(=O)NCCC(C)C)oc3nc2c1 | 0 | 0 | 0 | 0 | 0 | 0 | - | -
Cc1c(C(=O)OCC(=O)N2C(C)CCCC2C)oc2ccccc12 (stereo unspecified) | 0 | 0 | 0 | 0 | 0 | 0 | - | -
C=CCNC(=O)C(=Cc1ccc(OC)cc1)NC(=O)c1ccc([N+](=O)[O-])cc1 | - | - | 0 | - | - | - | - | -
COc1ccc2cc3cc(C(=O)Nc4cc(OC)c(OC)c(OC)c4)oc3nc2c1 | 0 | 0 | 0 | 0 | 0 | 0 | - | -
O=C1NC(c2ccc3ccccc3c2)Nc2ccccc21 (stereo unspecified) | - | 50.5 | - | 0 | 0 | 0 | 71.2 | 87.4
Cc1ccc(CC2S/C(=N/N=Cc3ccco3)NC2=O)cc1 (stereo unspecified) | - | - | 0 | - | - | - | - | -
COc1cc(C#Cc2c(-c3ccccc3)n(C)c3ccccc23)cc(OC)c1 | 0 | 38 | - | 0 | 0 | 0 | 0 | 0
O=C1Nc2ccc(S(=O)(=O)N3CCCC3)c3cccc1c23 | 0 | 0 | 0 | 0 | 0 | 0 | - | -
COCCCNC(=O)/C(C#N)=C/c1c(N2CCN(c3ccccc3)CC2)nc2c(C)cccn2c1=O | 0 | 0 | 0 | 0 | 0 | 0 | - | -
O=C1Nc2ccc(S(=O)(=O)N3CCCCCC3)c3cccc1c23 | 0 | 0 | - | 0 | 0 | 0 | - | -
Cc1c(Cl)cccc1NC(=O)COC(=O)C12CC3CC(CC(O)(C3)C1)C2 | 0 | 0 | 0 | 0 | 0 | 0 | - | -
CCc1cccc(NC(=O)CC2Oc3ccccc3NC2=O)c1 (stereo unspecified) | 0 | 0 | 0 | 0 | 0 | 0 | - | -
CCCCc1cc(=O)oc2cc(OCc3nn[nH]n3)ccc12 | 0 | 35 | 0 | 0 | 0 | 0 | 0 | 0
SMILES | PrP 5UTR inh | Mtb FBA inh | Mtb hypoxia inh | Y pestis TopoI | GDH-TPI counter-1 | PrPC surface inh | Mtb FBA confirm | GDH-TPI counter-2
COc1ccc(-c2cc(=O)[nH]c(=O)[nH]2)cc1 | 0 | 0 | 0 | 0 | 0 | 0 | - | -
O=c1[nH]c2ccccc2nc1Cc1ccc(Cl)cc1 | 0 | 0 | 0 | 0 | 0 | 0 | - | -
COc1ccc(-c2sc3ccc(OC)cc3c2C#CCCO)cc1 | 0 | 0 | - | 0 | 0 | - | - | -
Cc1c2ccncc2cc2c1[nH]c1ccccc12 | 0 | 0 | 0 | 0 | 0 | 0 | - | -
CC(=NNC(=O)c1ccc(-c2ccccc2)cc1)c1cc(O)cc(O)c1 | - | - | 0 | - | - | - | - | -
Cc1cccc(Cl)c1NC(=O)N1CCCN(c2nc3ccc(Cl)cc3s2)CC1 | 0 | 0 | 0 | 0 | 0 | 0 | - | -
CCc1cc(=O)oc2cc(C)cc(OCC(=O)NCc3ccccn3)c12 | 0 | 84 | 0 | 0 | 0 | 0 | 196 | 144
CC(CC(=O)Nc1ccc(F)cc1)=NNC(=O)COc1ccccc1 | - | - | 0 | - | - | - | - | -
CCNC(=S)Nc1ccc2c(c1)c(=O)n(C)n2Cc1cccc(C(F)(F)F)c1 | - | 80.5 | - | 0 | 0 | 0 | 190.1 | 149.7
Nc1cccc2nc3ccccc3cc12 | 0 | 75 | 0 | 0 | 0 | - | 0 | 0
COc1ccc(-c2nc(C#N)c(NCc3cccnc3)o2)cc1OC | 0 | 30 | 0 | 0 | 0 | 0 | 53 | 39
Cc1ccc(-n2nc3ccc(N)cc3n2)cc1 | 0 | 64 | 0 | 0 | 0 | 0 | 39 | 23
Nc1nc(-c2ccccc2)[nH]c(=O)c1N | 0 | 29 | 0 | 0 | 0 | 0 | 72 | 53
COc1ccc(S(=O)(=O)Nc2c(C(=O)O)[nH]c3ccc(OC)cc23)cc1 | 0 | 27 | 0 | 0 | 0 | 0 | + | +
Cc1cccc(C(C)C)c1NC(=O)COC(=O)COc1ccc2c(C)cc(=O)oc2c1 | 0 | 30.1 | 0 | 0 | 0 | 0 | 0 | 0
N#Cc1c(N2CCOCC2)nc(-c2ccco2)c2c1CCCC2 | 0 | 37 | - | 0 | 0 | 0 | 93 | 71
CCCOc1ccc(-c2nc3c(c(=O)[nH]c(=O)n3Cc3ccccc3)n2CCO)cc1OCC | 0 | 38 | 0 | ? | 0 | 0 | 0 | 0
c1ccc(-c2sc3ccccc3c2-c2ccc(OCCN3CCCCC3)cc2)cc1 | 0 | 0 | 0 | 0 | 0 | 0 | - | -
COc1cccc2c(=O)c3ccoc3n(C)c12 | 0 | 40 | - | 0 | 0 | 0 | 75 | 57
COc1ccc(-c2nc3cccc(C)n3c2NCC2CCCO2)cc1O (stereo unspecified) | 0 | 59 | 0 | 0 | 0 | 0 | 134 | 104
CC1(C)Oc2ccc3ccc(=O)oc3c2/C(=C/NNC(N)=S)C1=O | 0 | 28.3 | - | 0 | 0 | 0 | + | 197.2
COc1ccc2oc(C(=O)NC(C)c3ccccn3)c(C)c2c1 (stereo unspecified) | 0 | 33 | 0 | 0 | 0 | 0 | 94 | 83
O=C(Nc1ccc(-c2nc3ccccc3[nH]2)cc1)c1ccccc1NS(=O)(=O)c1ccc(F)cc1 | 0 | 87 | 0 | 0 | 31 | 0 | + | +
Cc1cc(C=O)c(C)n1-c1ccc(N2CCOCC2)cc1 | 0 | 54 | - | 0 | 0 | 0 | + | +
Cc1c(OCC(=O)N(C)C)ccc2c3c(c(=O)oc12)CCCCC3 | 0 | 88.1 | 0 | 0 | 0 | 0 | 0 | 0
CCN(CC)S(=O)(=O)c1ccc(N2CCCCC2)c(NC(=O)/C=C/c2ccc(OC)c(OC)c2)c1 | 0 | 0 | 0 | 0 | 0 | 0 | - | -
CC(=O)Nc1ccc(Nc2nc(C)cc(C)n2)cc1 | 0 | 0 | 0 | 0 | 0 | 0 | - | -
Cc1cc(=O)oc2cc(NC(=O)C(CCCN=C(N)N)NC(=O)OCc3ccccc3)ccc12 (stereo unspecified) | 0 | 37 | 0 | 0 | 0 | 0 | 38 | 23
